# System: FXR:RXRa (NR concentration 270 nM, RXRa partner concentration 90 nM)
# Assay: PBM binding z-score (relative to random genomic background probes); higher = stronger binding; sequences stand for … in GC…GCGATTGACAGCGTAGAATGAAGG
# How it was run: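 Binding buffer was PBS pH 7.4 with 2% milk, 0.02% Triton X-100, 1 mM DTT, 0.2 mg/mL BSA and 0.4 mg/ml salmon testes DNA. In it, ligand-free nuclear receptor dimers were incubated 1 h on custom Agilent 4×180K protein-binding microarrays carrying double-stranded probes. Antibodies against each partner (one per run) detected binding, and z-scores were calculated against random background probes after regression normalization of scanned fluorescence.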
row,Sequence,PBM binding z-score
1,TCTCGGAGGACACGATGGTCAGAGCTTTCCAGAG,0.101
2,GCTTACGGATCAAAGGTTATAGCATGAATAGAAT,1.93
3,CTACCAAGGTGAACAAGGTCGTCGATTACTATTC,1.41
4,AATACAGGGTCATCGTAGGCCAGTGTACGCACAG,6.9
5,CCTGCTAGGTCATGGTCAGATAATCTACAGTATG,3.8
6,CGAACTAGGTCAAAGGTCAAAGTCGAGCCAACCA,8.28
7,AATACAGGGTCATTGTAGGCCAGAGTACGCACAG,7.11
8,AGAATGAGGTTATACGTAGATCAGGGATGAAAGT,2.37
9,ATCGAAAGGTCGAGGTGAGTTTAGAGAAAGGGAA,4.34
10,TGAATGAGGTGATAAGATCAGGGAACGTTGCAAA,0.365
11,ATCGAAAGGTCGAAGGTTAGTATACCCACCCGAA,4.06
12,TCATATAGGTAAAGGGTGAAAGTCGGTGTGGTAA,1.34
13,CCTTACGGGTCAAGGTTATAGCGCGGGTGGTACG,5.55
14,CATCCAAGGTCAGAGAGGTCAGTGAATGCCGAGT,6.31
15,CCTTACGGGGCACTGACAGGTTATAGCATTTGGA,-0.345
16,TGAATGAGGTTAAAAATCAGGGAACGTGGCGTCG,1.83
17,TTACCAAGGTGAAAGGTTGTTGATGCACGCCTTG,1.23
18,CCTAGCAGGCCCGGGTCACTCAAGCATTTCGCTT,1.18
19,AGTCAAAGTTCACCAGGTAACGTAAGATTCAGCT,6.31
20,TCTTGTAGATCAAGCCGGTTAAGAAAGCCTGAGT,0.845

row,Sequence,PBM binding z-score
1,TCGAGTAGGTTAGGGGCCTTCAGAATGGCGTCGA,-0.193
2,GCTGGGAGGACAAGGTCAGAGCTTTGTCCGTAGA,1.59
3,CCTTAAGGGTCAAGGTTATAGCACGGGTGGTACG,7.56
4,GCGAGCAGGCCATTTGGGTCACTCAATGACGGGC,0.039
5,CGAACTAGGTCATCTAGGACAGTGAATACATTGA,4.09
6,CCAGACAGGTGAAAGGTACCTCAGTCTGGTACGC,-0.0455
7,GCAGACAGGTAAAACGCAGGTAACTCAGGGTGGC,-0.253
8,CCTCGCAGGCCAATCTGGGTCACTCAAGGCTTGA,0.68
9,GGAACGAGGGCATTCTAGTTGATAGCATGGCGAT,1.44
10,CCTACTAGGCCATTCAGAGGTCATTGATCATATG,3.52
11,AGAACGACGGCACGCTGAGTTGATAGCAGAGTAG,-0.194
12,TCTGCTAGGTTAGTTGGTCAGCTAACGAGCTGCC,-0.522
13,ATCTCTAGGTAACAAGTTCAGTGTAAGAGAGGAC,0.924
14,ATCGAAAGGTCGTGAGGTGAGTAGACAGAAAGGC,5.21
15,CCTACTGGGCCACGAAAGCTCATTGATTCAGTGA,-0.608
16,AGAACGAGGGCAATGAGTTGATGGCACGGGTGGC,0.145
17,CCTACTGGGCCAAGGTTATTGATCAGTCAAAGCA,0.116
18,CCTTACGGGTCAAGGTTTTAGCACGGGTGGTACG,4.88
19,TCTTGTAGACCAATAGAGGTTAAGAAAGTGCGCT,0.806
20,ACAGACAGGTGAGTGAAGGTAACTTAGCTGGACG,0.0414
